PubChem BioAssay (NCATS)
Records with an inconclusive call do not appear. Activity calls are given as the source filed them. Calls follow the shape of the dose curve; as a rule, active = well fitted curve in the direction sought with a large enough effect; inconclusive = small, poorly fitted or top-dose-only effect, or another doubt; inactive = no such curve, though single readings can be large; an effect the other way counts as inactive or inconclusive.

Target: Protein phosphatase 1D (Homo sapiens) (UniProt O15297)
Experiment: Rhodamine-PBP qHTS Assay for Modulators of WT P53-Induced Phosphatase 1 (WIP1) (AID 1347425); also: % of control where 0% means no effect
Conditions: recombinant WIP1, Rhodamine-PBP phosphate fluorescence, real-time; series mostly up to 57.5 µM
Procedure, shortened: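 5 nM WIP1 + 10 uM Rh-PBP, 50 mM Tris pH 7.5, 30 mM MgCl2, 1 mM TCEP, 0.1 mM EGTA, BSA; cpds pinned, 1 hr RT; + 10 uM phosphopeptide; fluorescence 1-min reads x 11 min; delta = f1 - f0.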

Sequence of Protein phosphatase 1D (Homo sapiens) (O15297 whole entry, looked up): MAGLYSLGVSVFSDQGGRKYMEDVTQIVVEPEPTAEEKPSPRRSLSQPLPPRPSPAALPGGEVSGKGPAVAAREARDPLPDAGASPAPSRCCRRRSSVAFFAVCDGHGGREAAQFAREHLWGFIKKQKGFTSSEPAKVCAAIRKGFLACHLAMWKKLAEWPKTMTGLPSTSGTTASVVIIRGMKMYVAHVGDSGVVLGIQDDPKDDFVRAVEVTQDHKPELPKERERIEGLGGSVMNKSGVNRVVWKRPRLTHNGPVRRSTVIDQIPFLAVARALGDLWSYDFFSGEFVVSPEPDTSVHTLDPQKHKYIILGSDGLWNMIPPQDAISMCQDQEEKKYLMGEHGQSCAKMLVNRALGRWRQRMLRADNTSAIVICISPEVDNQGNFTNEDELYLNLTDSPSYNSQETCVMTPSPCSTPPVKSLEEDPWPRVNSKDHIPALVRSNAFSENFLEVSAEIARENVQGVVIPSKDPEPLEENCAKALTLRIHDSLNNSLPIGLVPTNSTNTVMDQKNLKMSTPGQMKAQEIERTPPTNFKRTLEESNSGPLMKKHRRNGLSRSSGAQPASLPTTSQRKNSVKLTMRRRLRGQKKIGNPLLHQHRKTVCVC

SMILES | outcome | activity change, negative = inhibition
COc1cc(C(=S)N2CCOCC2)ccc1O | inactive | –
O=C(Oc1cccc2cccnc12)c1ccccc1 | inactive | –
COc1cc(O)c(C(=O)c2ccccc2)cc1S(=O)(=O)O | inactive | –
O=[N+]([O-])c1ccc(/C=N\O)o1 | inactive | –
O=C(O)CCNC(=O)c1ccccc1 | inactive | –
Cn1c(=O)c2[nH]c(Br)nc2n(C)c1=O | inactive | –
NC1CCN(c2nc3c(cc2F)c(=O)c(C(=O)O)cn3-c2ccc(F)cc2F)C1 (configuration not stated) | inactive | –
COc1ccc(C(=O)c2ccccc2)c(O)c1 | inactive | –
O=C(Nc1ccccc1)OCC(CN1CCCCC1)OC(=O)Nc1ccccc1 (configuration not stated) | inactive | –
Nc1nc(Cl)nc2c1ncn2[C@@H]1O[C@H](CO)[C@@H](O)[C@@H]1F | inactive | –
CC[N+](C)(CC)CCOC(=O)C(O)(c1ccccc1)C1CCCCC1 (configuration not stated) | inactive | –
CN(Cc1ccc(C(C)(C)C)cc1)Cc1cccc2ccccc12 | inactive | –
CC(=O)N[C@@H](CCC(=O)O)C(=O)O | inactive | –
CC(=O)NO | inactive | –
CN1CCN(C2=Nc3ccccc3Sc3ccc(Cl)cc32)CC1 | inactive | –
CCN1CCN(C(=O)N[C@@H](C(=O)N[C@@H]2C(=O)N3C(C(=O)O)=C(CSc4nnnn4C)CS[C@H]23)c2ccc(O)cc2)C(=O)C1=O | inactive | –
COc1cc(C(=O)N2CCCCCCC2)cc(OC)c1OC | inactive | –
C#C[C@]1(O)CC[C@H]2[C@@H]3CCC4=CC(=O)CC[C@@H]4[C@H]3CC[C@@]21CC | inactive | –

SMILES | outcome | activity change, negative = inhibition
COc1ccc(/C=N/NC(=O)c2ccncc2)cc1OC | inactive | –
Nc1nc(N)c(-c2ccccc2)s1 | inactive | –
O=C1C(O)=C(O)C(=O)C(O)=C1O | inactive | –
Cc1cccc(C)c1NC(=O)CN1CCCC1 | inactive | –
c1ccc(CC2=NCCN2)cc1 | inactive | –
Cc1ncc(CO)c(C=O)c1O | inactive | –
CCCN(CCC)S(=O)(=O)c1ccc(C(=O)O)cc1 | inactive | –
CCCCN1C[C@H](O)[C@@H](O)[C@H](O)[C@H]1CO | inactive | –
CCOc1ccccc1C(N)=O | inactive | –
O=C1OC(CN2CCOCC2)CN1/N=C/c1ccc([N+](=O)[O-])o1 (configuration not stated) | inactive | –
OC[C@H]1O[C@@H](Oc2ccc(O)cc2)[C@H](O)[C@@H](O)[C@@H]1O | inactive | –
c1ccc(-c2nc[nH]c2-c2ccccc2)cc1 | inactive | –
Cc1c(-c2ccccc2)oc2c(C(=O)OCCN3CCCCC3)cccc2c1=O | inactive | –
O=C(Nc1ccc([N+](=O)[O-])cc1)Nc1ccc([N+](=O)[O-])cc1 | inactive | –
CCOCCn1c(N2CCCN(C)CC2)nc2ccccc21 | inactive | –
N=C(N)N1CCc2ccccc2C1 | – | -1.93% [at 4.81 µM] (inactive)
Cc1cc(-c2ccccc2)nnc1NCCN1CCOCC1 | inactive | –
CC(=O)Nc1ccc(CC(=O)O)cc1 | inactive | –

Test system: not listed separately
Experiment: Primary qHTS for inhibitors of La Crosse Virus (LACV) - induced cell death in SH-SY5Y cells (AID 1508616);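 also: top concentration of the series differs between compounds; 0% = infected DMSO wells and 100% = uninfected DMSO wells; higher means more rescue of cells from virus-induced death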
Conditions: SH-SY5Y LACV cytopathicity rescue, ATP luminescence, 6 d; series mostly up to 4.29 µM
Procedure, shortened: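 Cytopathicity rescue screen: compounds pinned onto SH-SY5Y cells, which are then infected with LACV (MOI 0.01) and held 6 days at 37C. Percent activity is scaled between infected DMSO control and uninfected DMSO control.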

SMILES | outcome | activity change
COc1cc(C(=S)N2CCOCC2)ccc1O | inactive | –
O=C(Oc1cccc2cccnc12)c1ccccc1 | inactive | –
COc1cc(O)c(C(=O)c2ccccc2)cc1S(=O)(=O)O | inactive | –
O=[N+]([O-])c1ccc(/C=N\O)o1 | inactive | –
O=C(O)CCNC(=O)c1ccccc1 | inactive | –
Cn1c(=O)c2[nH]c(Br)nc2n(C)c1=O | inactive | –
NC1CCN(c2nc3c(cc2F)c(=O)c(C(=O)O)cn3-c2ccc(F)cc2F)C1 (configuration not stated) | inactive | –
COc1ccc(C(=O)c2ccccc2)c(O)c1 | inactive | –
O=C(Nc1ccccc1)OCC(CN1CCCCC1)OC(=O)Nc1ccccc1 (configuration not stated) | inactive | –
Nc1nc(Cl)nc2c1ncn2[C@@H]1O[C@H](CO)[C@@H](O)[C@@H]1F | inactive | –
CC[N+](C)(CC)CCOC(=O)C(O)(c1ccccc1)C1CCCCC1 (configuration not stated) | inactive | –
CN(Cc1ccc(C(C)(C)C)cc1)Cc1cccc2ccccc12 | inactive | –
CC(=O)N[C@@H](CCC(=O)O)C(=O)O | inactive | –
CC(=O)NO | inactive | –
CN1CCN(C2=Nc3ccccc3Sc3ccc(Cl)cc32)CC1 | inactive | –
CCN1CCN(C(=O)N[C@@H](C(=O)N[C@@H]2C(=O)N3C(C(=O)O)=C(CSc4nnnn4C)CS[C@H]23)c2ccc(O)cc2)C(=O)C1=O | inactive | –
COc1cc(C(=O)N2CCCCCCC2)cc(OC)c1OC | inactive | –
C#C[C@]1(O)CC[C@H]2[C@@H]3CCC4=CC(=O)CC[C@@H]4[C@H]3CC[C@@]21CC | inactive | –

SMILES | outcome | activity change
COc1ccc(/C=N/NC(=O)c2ccncc2)cc1OC | inactive | –
Nc1nc(N)c(-c2ccccc2)s1 | inactive | –
O=C1C(O)=C(O)C(=O)C(O)=C1O | inactive | –
Cc1cccc(C)c1NC(=O)CN1CCCC1 | inactive | –
c1ccc(CC2=NCCN2)cc1 | inactive | –
Cc1ncc(CO)c(C=O)c1O | inactive | –
CCCN(CCC)S(=O)(=O)c1ccc(C(=O)O)cc1 | inactive | –
CCCCN1C[C@H](O)[C@@H](O)[C@H](O)[C@H]1CO | inactive | –
CCOc1ccccc1C(N)=O | inactive | –
O=C1OC(CN2CCOCC2)CN1/N=C/c1ccc([N+](=O)[O-])o1 (configuration not stated) | inactive | –
OC[C@H]1O[C@@H](Oc2ccc(O)cc2)[C@H](O)[C@@H](O)[C@@H]1O | inactive | –
c1ccc(-c2nc[nH]c2-c2ccccc2)cc1 | inactive | –
Cc1c(-c2ccccc2)oc2c(C(=O)OCCN3CCCCC3)cccc2c1=O | inactive | –
O=C(Nc1ccc([N+](=O)[O-])cc1)Nc1ccc([N+](=O)[O-])cc1 | inactive | –
CCOCCn1c(N2CCCN(C)CC2)nc2ccccc21 | inactive | –
N=C(N)N1CCc2ccccc2C1 | – | -3.22% [at 0.431 µM] (inactive)
Cc1cc(-c2ccccc2)nnc1NCCN1CCOCC1 | inactive | –
CC(=O)Nc1ccc(CC(=O)O)cc1 | inactive | –
